From PubChem BioAssay (NCI) come the findings set out here.

Structures are written as SMILES. This is part of a sample that, as a whole, favours compounds with a hit. Of some 83,000 tested, about 20% had one in any assay.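 A percent growth of 40 corresponds to 60% growth inhibition; 0 means no net growth; -100 means all cells died. Active threshold: below 10.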 Values without a mark were called inactive. The source made the active and inactive calls.

This assay has as its system SK-MEL-28 melanoma. Description: NCI-60 one-dose screen, 48 h (100 = growth as untreated, 0 = no growth, -100 = all killed). The following applies: 10 µM unless noted. How it is done:
Growth inhibition of the SK-MEL-28 human tumor cell line is measured as a screen for anti-cancer activity. Cells are grown in 96 well plates and exposed to the test compound for 48 hours. Compounds are tested at a single concentration, which is 10^-5 M for most compounds. The reported endpoint is percent growth (GI% or GIPRCNT), where numbers from 0 - 100% represent growth inhibition, and numbers from -100% - 0 represent cell death. For example, a value of 40 represents 60% growth inhibition. A value of 0 means no net growth occurred over the course of the experiment. A value of -40 indicates 40% of cells at the beginning of the experiment died by the end of the experiment. A value of -100 means all cells are dead at the end of the experiment.
NCI-60 Human Tumor Cell Lines Screen was performed using the standard one-dose NCI protocol, which is described in more detail at https://dtp.cancer.gov/discovery_development/nci-60/default.htm.
Compounds with GIPRCNT values below 10 were considered active. Activity score was based on GIPRCNT using the following formula: […]
Score is 0 for GIPRCNT values of 100 or above, 50 for GIPRCNT values of 0, and 100 for GIPRCNT values of -100.
Consider `C1CNC2CCCC2C1` (stereo not given), for which the growth is 111%.
In the case of `CC(/C=N/N=C(N)N)=N\N=C(N)N` it was 87.1%; in that of `C[CH2][Pb]([CH2]C)([CH2]C)[O]C(=O)COc1ccccc1`, 28.3%; in that of `N#CC1=C(N)Oc2cc3c(cc2C1c1cccs1)OCO3` (stereo not given), 37.9%.
For `Cc1nnc([S-])s1.[Au+].c1ccc([PH+](c2ccccc2)c2ccccc2)cc1` the value was -55.7% (active); for `COc1ccc(C(=O)c2ccc([As]=O)cc2)cc1` (stereo not given), -87.1% (active).
`O=C1c2ccccc2C(=O)N1[N+](=O)[O-]`: the growth was 112%.
Consider `CCC(CC)(c1ccccc1)C(OC(N)=O)c1ccccc1` (stereo not given), for which the growth was 85.4%.
In the case of `CNC(=O)Oc1cccc(N(C)C)c1` it was 111%; in that of `Cc1cc([N+](=O)[O-])c(Cl)cc1NS(=O)(=O)c1ccccc1`, 76%.
In the case of `NC(=O)C(Br)CBr` (stereo not given) it was -28% (active); in that of `CNC(=O)Oc1cccc(OC)c1`, 111%; in that of `COc1ccc(C2SCC(=O)Nc3c2c(C)nn3-c2nc3ccc(C)cc3s2)cc1O` (stereo not given), 51.1%.
For `C[C@]12CCC(=O)CC1CC[C@@H]1C2CC[C@@]2(C)C1CC[C@@H]2OC(=O)CC[Se][Se]CCC(=O)O[C@H]1CCC2[C@@H]3CCC4CC(=O)CC[C@]4(C)C3CC[C@@]21C` (stereo not given in full) the value was 98.9%; for `Nc1cccc2c1Oc1ccccc1O2`, 124%.
With `CC1=C(SCCC(=O)OCC(=O)NCCC[Te]c2ccccc2)C(=O)c2ccccc2C1=O`, the growth is -11.4% (active).
For `CCOCC1(CCc2ccccc2)C(=O)NC(=S)NC1=O` the value was 117%.
For `N#C[Se]CCCNS(=O)(=O)C1CC2C=CC1C2` (stereo not given) the value was -15.3% (active); for `CCOc1cc(/C=N\Nc2nnc(C)n2N)c(C)cc1N(CCCl)CCCl`, 37.4%; for `CC12CCC(=O)C=C1CCC1C2CCC2(C)C(C(=O)COC(=O)Cc3ccc(N(CCCl)CCCl)cc3)CCC12` (stereo not given), 104%.
With `COc1ccc(NP2(=O)OCC(C)(N)CO2)cc1` (stereo not given), the growth is 114%.
For `CCCCOC(=O)c1ccccc1C(=O)O.CCCCOC(=O)c1ccccc1C(=O)O.[Cu+2]` the value was 111%; for `CC12CC[C@H](O)C=C1/C(=N/O)CC1C2CCC2(C)C1CC[C@@H]2O` (stereo not given in full), 103%; for `COc1cc2c(cc1OC)CN(C)C(C)C2` (stereo not given), 106%.
For `CC(/C=N/N=C(N)N)=N/N=C(N)N` the value was 96.4%.
For `CC1(C)N=C(N)N=C(N)N1c1ccc(OCCCCOc2ccc(S(=O)(=O)F)cc2)c(Cl)c1` the value was 31.3%; for `CC1(C)N=C(N)N=C(N)N1c1ccc(CCCCc2ccc(S(=O)(=O)F)cc2)c(Cl)c1`, 48.4%.
Take `OC1(c2ccccc2F)c2ccccc2C2=NCCN21` (stereo not given): the growth was 109%.
For the molecule `OC1(c2ccc(Cl)cc2Cl)c2ccccc2C2=NCCN21` (stereo not given), the growth was 111%.
In the case of `CC(=O)OC1CCC2(C)C(=CCC3C4CC(CN5CC5)C(=O)C4(C)CCC32)C1` (stereo not given) it was 97.9%; in that of `CN1C(=O)NC(=O)C(N=Nc2ccc(Cl)cc2)C1=O` (stereo not given), 122%; in that of `C/C(=N/OC(=O)N(C)C)c1cc(Cl)ccc1Cl`, 113%.
In the case of `COc1cc(NCCCCCN=C(N)N)c2ncccc2c1` it was 89.7%; in that of `COc1cc[c]([Hg][Cl])cc1`, 20.7%.
For `CO[C@@H]([CH2][Hg][S]C#N)[C@@H]([CH2][Hg][S]C#N)OC` the value was 104%.
Take `C=C=[CH][Sn]([c]1ccccc1)([c]1ccccc1)[c]1ccccc1`: the growth was -56.8% (active).
Turning to `COc1cc(C2(C#N)CCN(C)CC2)cc(OC)c1OC`, the growth was 106%.
For `CC(C)N=C(NC(C)C)N1CC1` the value was 106%; for `CC(=O)Nc1ccc(C=C2C(=O)NC(=O)NC2=O)cc1`, 106%; for `Oc1ccc(Br)cc1CN1CCN(Cc2ccc(Cl)cc2)CC1`, 88.2%.
